Assay results reported in PubChem BioAssay (NCATS).
A number with no mark means an inactive call. Records with an inconclusive call do not appear. This is one part of the list. Entries that show only a call come without a potency. Activity calls are given as the source filed them. Unless noted, the call rests on the fitted dose curve; in most records, active means well fitted curve in the direction sought with a large enough effect; inconclusive means small, poorly fitted or top-dose-only effect, or another doubt; inactive means no such curve, though single readings can be large; an effect the other way counts as inactive or inconclusive.

Columns and labels:
[1] = target: Lysosomal acid glucosylceramidase (Homo sapiens) (UniProt P04062); experiment: Glucocerebrosidase-p2 (AID 348; in the data active means potency below about 10 µM; further: potency means the concentration at half of the fitted maximal effect); settings: purified GBA, blue fluorogenic substrate, 40 min
Outline: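 Normal human glucocerebrosidase (0.2 nM) with blue fluorogenic substrate (80 uM final) in citrate/phosphate pH 5.9 with 10mM sodium taurocholate, 0.01% tween-20; 40 min RT, NaOH/glycine stop; fluorescence Ex 365/Em 440; AC50 from a titration from 0.6 nM upwards.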

[2] = AP1 Signaling Pathway (AID 357; active means well fitted curve in either direction with a large enough effect, not every such curve was filed as active;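 further: ME-180 reporter cells stimulated with EGF at its EC50 level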); settings: ME-180 (cervical carcinoma) AP-1-bla reporter, EGF-induced, beta-lactamase ratio, 5 h; at 7.69 µM (top of the series) unless noted
Outline: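 In this screen, ME-180 cells in Opti-MEM with 0.5% dialyzed FBS received EC50 EGF and compound titrations for 5 h. AP-1 reporter beta-lactamase was detected via CCF4 ratio, giving AC50 for positive and negative modulators.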

[3] = NFAT Signaling Pathway (AID 444; active means well fitted curve in either direction with a large enough effect, not every such curve was filed as active;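 further: carbachol stimulus at about its EC50 of 1 µM final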); settings: Jurkat NFAT-bla M1, carbachol, beta-lactamase ratio, 5 h; at 7.69 µM (top of the series) unless noted
Outline: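 Jurkat cells with NFAT-driven β-lactamase reporter and co-expressed M1 receptor, stimulated with carbachol (final 1 uM, ~EC50), compound titration, 5 h at 37 °C. CCF4 loaded 1 h at RT; 460/530 nm ratio gave %activity and AC50.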

[4] = Stat Signaling Pathway (AID 446; active means well fitted curve in either direction with a large enough effect, not every such curve was filed as active;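 further: ME-180 cervical cancer cells given 40 pM IL-6 alongside compound; SIE-controlled beta-lactamase reporter measured as 460/530 nm FRET emission ratio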)
Outline: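 Normalization used AC90 stimulation (300 pM IL-6) and AC90 inhibition (125 nM pan-JAK inhibitor at 40 pM IL-6). The underlying signal is SIE-driven beta-lactamase in ME-180 cells after 5 h IL-6 exposure with compound.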

[5] = target: Glucocorticoid receptor (Homo sapiens) (UniProt P04150); experiment: GR-EFC Redistribution (AID 451; calls by dose curve; further: potency means the concentration at half of the fitted maximal effect); settings: CHO-K1 GR-EFC translocation, beta-gal luminescence, 2 h
Outline: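 CHO-K1 cells expressing nuclear EA and GR-ED fragments of b-gal; compounds titrated up to 46 uM final, 2 h at 37 C. GR nuclear translocation read as complemented b-gal luminescence after 1 h RT detection.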

[6] = target: Mitogen-activated protein kinase 10 (Mus musculus) (UniProt Q61831); experiment: JNK3 AlphaScreen Assay (AID 530; active means well fitted curve in either direction with a large enough effect, not every such curve was filed as active;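 further: kinase came from lysate of stimulated human HepG2 cells; signal reports phosphorylation of biotinylated GST-cJun 1-79 at Ser73 with 10 µM ATP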)
Outline: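 Activity was read by AlphaScreen after JNK3-containing HepG2 lysate (cytokine pre-activated) phosphorylated biotinylated GST-cJun with 10 uM ATP at room temperature. Phospho-Ser73 cJun antibody with Protein-A acceptor beads provided detection.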

[7] = target: 3',5'-cyclic-AMP phosphodiesterase 4B (Homo sapiens) (UniProt Q07343); experiment: qHTS Assay for Inhibitors of PDE-IV (AID 607; active means well fitted activation curve with a large enough effect in the main read-out, with a control signal flat, not every such curve was filed as active)
Outline: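 HEK293 ACTOne cells with CNG channel (1000/well), endogenous PDE4; membrane potential dye, compounds up to 22.9 uM final. Fluorescence Ex 535/Em 590; RO 20-1724 (100 uM final) as reference.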

[8] = target: Rap guanine nucleotide exchange factor 3 (Homo sapiens) (UniProt O95398); experiment: Confirmatory qHTS for antagonist of cAMP-regulated guanine nucleotide exchange factor 3 (EPAC1) (AID 1645880); settings: EPAC1 Rap1B-BODIPY-GDP exchange, fluorescence; activity, negative = inhibition: at 115 µM (top of the series); further: nearly all actives have a fitted effect of over 55% in size; further: potency means the concentration at half of the fitted maximal effect
Outline: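 Released BODIPY-GDP fluoresces less than Rap1-bound BODIPY-GDP; the signal is followed at 480/540 nm at 5-min intervals over 30 min, after 5 min at room temperature. Reactions contain 100 nM EPAC1, 250 nM RAP1B-BODIPY-GDP and 50 uM GDP; results are normalized to ATA and DMSO.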

[9] = target: Rap guanine nucleotide exchange factor 4 (Homo sapiens) (UniProt Q8WZA2); experiment: Confirmatory qHTS for antagonist of cAMP-regulated guanine nucleotide exchange factor 4 (EPAC2) (AID 1645885); further: nearly all actives have a fitted effect of over 25% in size
[10] = target: Tumor susceptibility gene 101 protein (Homo sapiens) (UniProt Q99816); experiment: qHTS Assay for Iinhibitors of HIV-1 Budding by Blocking the Interaction of PTAP/TSG101: Hit Validation (AID 651600); further: potency means the concentration at half of the fitted maximal effect; nearly all actives have a fitted effect of over 70% in size
Outline: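 Compounds are added to the Tsg101 binding domain (10 uM final) in pH 7.5 HEPES buffer. FITC-PTAP peptide follows at 50 nM final. After 20 min at r.t., polarized FITC emission is measured.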

[11] = target: Rap guanine nucleotide exchange factor 3 (Homo sapiens) (UniProt O95398); experiment: Counterscreen qHTS for antagonist of cAMP-regulated guanine nucleotide exchange factor 3 (EPAC1) (AID 1645888)
Outline: (§1)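 Rap1B–BODIPY-GDP (250 nM) with 50 uM GDP; compounds pin-transferred to 9.74 nM–152 uM final (activator) or from 7.32 nM upwards (inhibitor). Fluorescence Ex/Em 480/540 nm read at 5 and 30 min, then after adding cAMP or buffer, at room temperature.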

[12] = target: Rap guanine nucleotide exchange factor 3 (Homo sapiens) (UniProt O95398); experiment: Counterscreen qHTS for agonist of cAMP-regulated guanine nucleotide exchange factor 3 (EPAC1) (AID 1645889); further: potency means the concentration at half of the fitted maximal effect; nearly all actives have a fitted effect of over 40% in size
Outline: as §1

[13] = target: Glucocorticoid receptor (Homo sapiens) (UniProt P04150); experiment: GR-GFP Redistribution (AID 450;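 active means compounds whose dose series gives a full or clear partial fitted curve of increased nuclear translocation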; further: potency means the concentration at half of the fitted maximal effect); settings: U2OS GR-GFP nuclear translocation, laser cytometry, 2 h
[14] = target: Cytochrome P450 3A4 (Homo sapiens) (UniProt P08684); experiment: qHTS Assay for Activators of Cytochrome P450 3A4 (AID 885); further: nearly all actives have a fitted effect of over 65% in size
Outline: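 Human CYP3A4 dealkylates Luciferin-PPXE to luciferin, which luciferase detection converts to light. Substrate was at its KM (25uM), buffer 200mM KPO4, reaction 60 min at RT.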

[15] = target: Cytochrome P450 1A2 (Homo sapiens) (UniProt P05177); experiment: p450-cyp1a2 (AID 410; calls by dose curve; further: potency means the concentration at half of the fitted maximal effect)
Outline: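 Luminescent demethylation readout: Luciferin-ME (100uM, equal to Km) turned over by 20nM CYP1A2 for 60 min at room temperature after NADPH regeneration addition, following 10 min compound preincubation. Normalization used 57 uM furafylline as full inhibition.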

[16] = target: Guanine nucleotide-binding protein G(i) subunit alpha-1 (Homo sapiens) (UniProt P63096); experiment: qHTS Assay for Inhibitors of RGS12 GoLoco Motif Activity (Green Fluorophore) (AID 879); further: potency means the concentration at half of the fitted maximal effect
Outline: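 A drop in FITC polarization marked displacement of the FITC-tagged RGS12 GoLoco peptide (10 nM) from Gαi1 (50 nM). Compounds were incubated 10 min at room temperature in Tris pH 7.5 buffer containing 150 mM NaCl, 0.1 mM GDP and 0.05% NP40; unlabeled peptide titration served as control.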

[17] = qHTS Assay for Identification of Small Molecule Antagonists for Thrombopoietin (TPO) Signaling Pathway (AID 918); settings: TPO-dependent cell signaling reporter, antagonist mode; further: potency means the concentration at half of the fitted maximal effect; nearly all actives have a fitted effect of over 60% in size
Outline: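 Inhibition read as reduced luciferase luminescence after 24 h at 37 C in IL-3-deprived Ba/F3 cells carrying human TPO receptor and GPIIb-promoter reporter, stimulated with 26 pM TPO (final, its EC50) alongside compound.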

[18] = target: Pyruvate kinase (Leishmania mexicana) (UniProt Q27686); experiment: qHTS Validation Assay for Inhibitors of Leishmania Mexicana Pyruvate Kinase (AID 945)
Outline: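 Read-out: luminescence from PKLight stop/detection reagent, data normalized to DMSO. Reaction: 0.2 nM E451W LmPYK, 0.5 mM PEP, 0.1 mM ADP, pH 7.2, 1 h room temperature.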

[19] = target: Pyruvate kinase PKM (Homo sapiens) (UniProt P14618); experiment: qHTS Assay for Activators of Human Muscle Pyruvate Kinase (AID 954; active means well fitted curve in the direction sought with a large enough effect, not every such curve was filed as active)
Outline: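 Compound pinned into substrate mix (0.5 mM PEP, 0.1 mM ADP), then 0.1 nM PKM2 added; 1 h, RT. Stop/detection luciferase reagent added, luminescence read. Normalized to no-inhibition and no-enzyme or reference-inhibitor controls.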

[20] = target: Alpha-galactosidase A (Homo sapiens) (UniProt P06280); experiment: Counterscreen for Glucocerebrosidase Inhibitors: qHTS Assay for Human alpha-Galactosidase at pH 4.5 (AID 992)
Outline: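 Steps: enzyme (2 nM final), then compound across 0.7 nM to 77 uM, then 80 uM fluorogenic galactopyranoside substrate; incubate 20 min at room temperature; quench at pH 10; measure fluorescence at 365/440 nm.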

[21] = target: alpha-glucosidase (Oryza sativa, rice) (UniProt Q653V4); experiment: Counterscreen for Glucocerebrosidase Inhibitors: qHTS Assay for Rice alpha-Glucosidase at pH 5.0 (AID 997)
Outline: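 Endpoint fluorogenic assay at pH 5.0: compounds (0.7 nM to 77 uM) titrated against 4 nM rice enzyme and 400 uM 4-MU-alpha-glucoside for 20 min at room temperature; NaOH/glycine stop, read ex 365/em 440 nm, Hill-fitted AC50.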

[22] = target: Bifunctional 3'-5' exonuclease/ATP-dependent helicase WRN (Homo sapiens) (UniProt Q14191); experiment: qHTS for Inhibitors of WRN Helicase: Confirmatory Assay for Cherry-picked Compounds. (AID 720497); settings: WRN helicase DNA unwinding, fluorescence kinetic; further: potency means the concentration at half of the fitted maximal effect; nearly all actives have a fitted effect of over 65% in size
Outline: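 Confirmatory retest of cherry-picked hits in 1536-well format. Enzyme (20 nM final) sat with compound for 15 min at room temperature before forked duplex substrate (100 nM) and ATP (2 mM) were added, and unwinding was followed kinetically by red fluorescence.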

[23] = qHTS for Inhibitors of WRN Helicase: Thiazole Orange DNA Binding Counterscreen (AID 720499);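 further: drop in dye fluorescence marks compound binding to DNA; nearly all actives have a fitted effect of over 60% in size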
Outline: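 Fluorescent ThO–DNA complex (100 nM dye, 50 nM unlabeled DNA) exposed to test compounds for 15 min at room temperature; emission at 530 nm after 480 nm excitation reports dye displacement.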

[24] = target: RecQ-like DNA helicase BLM (Homo sapiens) (UniProt P54132); experiment: qHTS for Inhibitors of WRN Helicase: BLM Helicase Counterscreen for WRN Inhibitors (AID 720503); settings: Recombinant BLM helicase DNA unwinding, red fluorescence; further: potency means the concentration at half of the fitted maximal effect; nearly all actives have a fitted effect of over 60% in size
Outline: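 BLM at 1 nM was preincubated with compound for 15 min at room temperature in 25 mM Tris-HCl pH 8.0, 50 mM NaCl, 2 mM MgCl2, 1 mM DTT and 0.01% Tween-20. Unwinding was started with 100 nM DNA and 2 mM ATP (final). Fluorescence (ex 525/em 598 nm) was read twice, 15 min apart, and normalized to enzyme-free and DMSO controls.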

Chain of Glucocorticoid receptor (Homo sapiens) (P04150 whole entry, looked up, the tested form may be a part): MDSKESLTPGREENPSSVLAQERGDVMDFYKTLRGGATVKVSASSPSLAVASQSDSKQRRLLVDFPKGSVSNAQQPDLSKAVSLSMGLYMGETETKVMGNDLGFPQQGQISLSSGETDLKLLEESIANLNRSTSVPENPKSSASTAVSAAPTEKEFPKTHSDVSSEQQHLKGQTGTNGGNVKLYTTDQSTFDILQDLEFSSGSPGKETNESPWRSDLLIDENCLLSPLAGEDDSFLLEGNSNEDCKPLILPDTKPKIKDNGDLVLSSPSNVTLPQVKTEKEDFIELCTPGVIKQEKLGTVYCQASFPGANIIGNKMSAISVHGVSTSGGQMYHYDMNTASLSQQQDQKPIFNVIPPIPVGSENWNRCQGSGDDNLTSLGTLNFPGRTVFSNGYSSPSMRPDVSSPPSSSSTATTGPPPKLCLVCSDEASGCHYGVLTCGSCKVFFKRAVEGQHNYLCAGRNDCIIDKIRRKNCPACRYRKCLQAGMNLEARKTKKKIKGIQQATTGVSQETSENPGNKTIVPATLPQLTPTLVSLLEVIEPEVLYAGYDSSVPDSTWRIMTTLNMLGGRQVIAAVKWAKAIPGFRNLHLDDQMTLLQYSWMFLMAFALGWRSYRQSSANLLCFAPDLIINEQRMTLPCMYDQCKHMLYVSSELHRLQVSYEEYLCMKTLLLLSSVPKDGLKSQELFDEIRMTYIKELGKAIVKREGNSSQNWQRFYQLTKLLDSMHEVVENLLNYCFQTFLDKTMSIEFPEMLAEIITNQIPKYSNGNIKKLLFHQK
Chain of Rap guanine nucleotide exchange factor 3 (Homo sapiens) (O95398 whole entry, looked up): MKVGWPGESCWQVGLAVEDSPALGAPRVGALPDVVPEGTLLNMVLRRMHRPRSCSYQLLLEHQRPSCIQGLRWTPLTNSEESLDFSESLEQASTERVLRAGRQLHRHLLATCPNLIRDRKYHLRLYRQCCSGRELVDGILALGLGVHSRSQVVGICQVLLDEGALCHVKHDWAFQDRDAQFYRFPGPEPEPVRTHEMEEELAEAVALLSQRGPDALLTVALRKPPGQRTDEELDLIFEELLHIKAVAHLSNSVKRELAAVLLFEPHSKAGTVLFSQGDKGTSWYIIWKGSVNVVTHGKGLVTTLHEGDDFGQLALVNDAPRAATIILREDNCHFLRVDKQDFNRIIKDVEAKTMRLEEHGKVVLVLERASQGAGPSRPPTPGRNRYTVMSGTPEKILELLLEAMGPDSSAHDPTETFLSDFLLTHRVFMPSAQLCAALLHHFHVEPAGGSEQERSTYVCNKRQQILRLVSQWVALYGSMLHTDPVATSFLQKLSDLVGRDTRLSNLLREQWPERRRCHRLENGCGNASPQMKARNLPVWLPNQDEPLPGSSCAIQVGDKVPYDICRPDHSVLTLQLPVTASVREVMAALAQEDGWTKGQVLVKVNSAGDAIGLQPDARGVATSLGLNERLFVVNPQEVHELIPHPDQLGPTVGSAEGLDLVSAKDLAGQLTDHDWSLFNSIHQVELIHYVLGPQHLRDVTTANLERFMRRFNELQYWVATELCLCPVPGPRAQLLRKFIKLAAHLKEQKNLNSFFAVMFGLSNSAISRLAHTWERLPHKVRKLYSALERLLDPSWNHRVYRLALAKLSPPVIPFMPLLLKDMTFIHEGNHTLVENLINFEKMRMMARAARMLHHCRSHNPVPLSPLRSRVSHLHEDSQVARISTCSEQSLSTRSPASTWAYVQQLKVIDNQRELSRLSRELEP
Chain of Rap guanine nucleotide exchange factor 4 (Homo sapiens) (Q8WZA2 whole entry, looked up): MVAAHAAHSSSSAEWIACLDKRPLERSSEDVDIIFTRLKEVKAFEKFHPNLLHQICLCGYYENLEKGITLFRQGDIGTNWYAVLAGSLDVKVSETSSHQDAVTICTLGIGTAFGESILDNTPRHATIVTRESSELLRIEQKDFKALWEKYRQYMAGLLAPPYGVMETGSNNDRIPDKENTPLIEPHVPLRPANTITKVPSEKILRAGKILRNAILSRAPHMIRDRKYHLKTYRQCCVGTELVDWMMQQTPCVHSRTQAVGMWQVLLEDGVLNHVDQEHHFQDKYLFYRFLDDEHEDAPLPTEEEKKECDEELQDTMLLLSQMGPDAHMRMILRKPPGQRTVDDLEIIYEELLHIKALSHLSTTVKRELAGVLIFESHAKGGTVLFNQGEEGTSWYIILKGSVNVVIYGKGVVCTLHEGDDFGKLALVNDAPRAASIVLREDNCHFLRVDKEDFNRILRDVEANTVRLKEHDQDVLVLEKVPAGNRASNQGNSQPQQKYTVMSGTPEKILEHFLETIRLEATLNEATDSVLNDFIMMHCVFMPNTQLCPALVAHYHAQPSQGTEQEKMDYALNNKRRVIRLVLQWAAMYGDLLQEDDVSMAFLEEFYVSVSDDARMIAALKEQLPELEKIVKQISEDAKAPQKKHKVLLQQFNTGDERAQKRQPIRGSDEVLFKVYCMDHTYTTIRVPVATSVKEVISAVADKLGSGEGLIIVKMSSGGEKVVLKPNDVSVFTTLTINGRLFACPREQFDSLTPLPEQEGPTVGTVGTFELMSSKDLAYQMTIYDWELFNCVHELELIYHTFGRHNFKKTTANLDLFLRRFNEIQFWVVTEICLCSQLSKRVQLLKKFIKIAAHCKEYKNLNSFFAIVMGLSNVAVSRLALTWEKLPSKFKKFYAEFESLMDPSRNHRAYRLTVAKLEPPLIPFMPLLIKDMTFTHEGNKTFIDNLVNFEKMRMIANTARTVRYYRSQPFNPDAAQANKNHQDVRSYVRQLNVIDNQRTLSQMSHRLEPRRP
Chain of Tumor susceptibility gene 101 protein (Homo sapiens) (Q99816 whole entry, looked up, the tested form may be a part): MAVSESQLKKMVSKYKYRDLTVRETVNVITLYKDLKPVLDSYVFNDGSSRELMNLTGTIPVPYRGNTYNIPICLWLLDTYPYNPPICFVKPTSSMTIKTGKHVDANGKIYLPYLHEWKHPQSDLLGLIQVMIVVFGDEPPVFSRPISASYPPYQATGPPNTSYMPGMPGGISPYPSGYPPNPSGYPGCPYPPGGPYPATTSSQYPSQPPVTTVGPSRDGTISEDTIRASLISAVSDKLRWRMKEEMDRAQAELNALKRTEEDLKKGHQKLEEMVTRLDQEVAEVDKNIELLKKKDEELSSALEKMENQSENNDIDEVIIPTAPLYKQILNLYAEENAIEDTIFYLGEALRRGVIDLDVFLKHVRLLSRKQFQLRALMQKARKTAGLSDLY
Chain of Lysosomal acid glucosylceramidase (Homo sapiens) (P04062 whole entry, looked up): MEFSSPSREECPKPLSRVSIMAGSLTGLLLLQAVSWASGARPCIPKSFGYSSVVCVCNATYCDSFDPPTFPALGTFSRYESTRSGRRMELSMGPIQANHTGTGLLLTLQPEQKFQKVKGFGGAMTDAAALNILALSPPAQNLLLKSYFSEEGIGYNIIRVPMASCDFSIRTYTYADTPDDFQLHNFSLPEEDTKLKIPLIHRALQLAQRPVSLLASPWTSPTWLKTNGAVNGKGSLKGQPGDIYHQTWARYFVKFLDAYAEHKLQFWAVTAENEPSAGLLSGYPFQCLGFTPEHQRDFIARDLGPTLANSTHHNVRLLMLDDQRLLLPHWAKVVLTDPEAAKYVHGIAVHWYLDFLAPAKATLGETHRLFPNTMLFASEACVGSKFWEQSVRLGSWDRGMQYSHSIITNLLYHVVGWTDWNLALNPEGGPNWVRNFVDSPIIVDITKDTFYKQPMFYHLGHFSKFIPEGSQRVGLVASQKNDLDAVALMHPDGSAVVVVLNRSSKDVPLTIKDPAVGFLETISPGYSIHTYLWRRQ
Chain of Bifunctional 3'-5' exonuclease/ATP-dependent helicase WRN (Homo sapiens) (Q14191 whole entry, looked up): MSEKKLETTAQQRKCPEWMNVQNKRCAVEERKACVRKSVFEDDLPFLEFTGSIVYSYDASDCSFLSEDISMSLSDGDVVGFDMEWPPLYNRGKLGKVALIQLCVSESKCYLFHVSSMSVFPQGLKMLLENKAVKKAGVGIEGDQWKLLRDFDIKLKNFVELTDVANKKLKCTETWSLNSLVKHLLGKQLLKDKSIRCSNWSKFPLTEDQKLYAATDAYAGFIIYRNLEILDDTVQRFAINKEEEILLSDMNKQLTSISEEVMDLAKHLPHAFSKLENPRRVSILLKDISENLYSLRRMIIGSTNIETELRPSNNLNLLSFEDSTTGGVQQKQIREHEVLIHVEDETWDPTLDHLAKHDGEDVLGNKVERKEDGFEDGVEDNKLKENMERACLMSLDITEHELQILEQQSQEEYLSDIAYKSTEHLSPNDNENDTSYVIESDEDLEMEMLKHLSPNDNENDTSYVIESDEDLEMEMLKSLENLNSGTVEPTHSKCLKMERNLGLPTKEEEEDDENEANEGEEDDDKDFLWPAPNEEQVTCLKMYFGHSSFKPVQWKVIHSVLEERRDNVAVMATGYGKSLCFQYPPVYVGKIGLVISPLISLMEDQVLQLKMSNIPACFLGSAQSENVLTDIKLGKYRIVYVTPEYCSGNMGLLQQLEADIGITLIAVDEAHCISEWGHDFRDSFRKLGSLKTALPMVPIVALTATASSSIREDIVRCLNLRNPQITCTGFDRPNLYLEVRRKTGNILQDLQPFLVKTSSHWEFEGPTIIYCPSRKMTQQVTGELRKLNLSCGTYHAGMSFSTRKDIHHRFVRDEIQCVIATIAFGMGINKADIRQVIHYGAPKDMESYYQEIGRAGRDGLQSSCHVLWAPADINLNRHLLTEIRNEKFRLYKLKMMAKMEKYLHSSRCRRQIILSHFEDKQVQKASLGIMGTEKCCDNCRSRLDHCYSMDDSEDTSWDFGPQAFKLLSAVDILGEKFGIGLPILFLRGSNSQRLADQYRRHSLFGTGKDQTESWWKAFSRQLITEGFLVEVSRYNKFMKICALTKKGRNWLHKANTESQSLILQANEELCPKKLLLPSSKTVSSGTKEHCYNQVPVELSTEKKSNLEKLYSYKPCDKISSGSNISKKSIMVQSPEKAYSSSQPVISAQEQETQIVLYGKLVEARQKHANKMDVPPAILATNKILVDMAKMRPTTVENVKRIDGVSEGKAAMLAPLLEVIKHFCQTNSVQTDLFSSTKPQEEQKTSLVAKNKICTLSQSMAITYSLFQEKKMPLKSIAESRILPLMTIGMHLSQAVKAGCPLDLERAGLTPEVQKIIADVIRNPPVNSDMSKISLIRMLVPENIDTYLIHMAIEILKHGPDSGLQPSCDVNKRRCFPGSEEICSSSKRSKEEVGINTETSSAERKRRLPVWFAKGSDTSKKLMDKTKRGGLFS

## CC(=O)N1CCC2(CCCN(c3ccc(-c4ccccc4)cc3)C2)CC1
[1]
  Potency: > 11.4 µM
[2]
  activity change, negative = inhibition: -10.1%
[3]
  activity change, negative = inhibition: -24.3%
[4]
  outcome: inactive
[5]
  Potency: > 46 µM
[6]
  Potency: inactive
[7]
  Potency: inactive
[8]
  Potency: inactive
[9]
  Potency: inactive

## O=C(OCCN1C(=O)c2cccc3c(N4CCOCC4)ccc(c23)C1=O)c1ccc(Cl)cc1Cl
[10]
  Potency: 4.61 µM (active)
[8]
  Potency: inactive
[9]
  Potency: inactive
[11]
  activity change, negative = inhibition: 68.2% [at 30.8 µM]

## Cc1ccc(-c2nc(S(=O)(=O)c3ccc(C)cc3)c(N3CCOCC3)o2)cc1
[8]
  Potency: inactive
[11]
  Potency: inactive

## CN1c2ccccc2C(C)(C)C12C=Nc1c(cc(N3CCOCC3)c3ccccc13)O2 (stereo not drawn)
[8]
  Potency: inactive
[11]
  Potency: inactive

## O=C1CCN2C=Nc3cccc4ccc1c2c34
[10]
  Potency: 6.51 µM (active)
[8]
  Potency: inactive
[9]
  Potency: inactive
[11]
  activity change, negative = inhibition: 142% [at 30.8 µM]
[12]
  Potency: 11.2 µM (active)

## Cc1ccc(CNC(=O)c2cccc3c2C(=O)c2ccc(N4CCC(C)CC4)cc2S3(=O)=O)cc1
[8]
  Potency: inactive
[9]
  Potency: inactive
[12]
  Potency: 11.2 µM (active)

## COc1cccc(Nc2ncc3nc(-c4cc(F)cc(F)c4)c(=O)n(CCC#N)c3n2)c1
[1]
  Potency: > 11.4 µM
[4]
  outcome: inactive
[13]
  Potency: > 9.22 µM
[5]
  Potency: > 46 µM
[6]
  Potency: inactive
[14]
  outcome: inactive
[8]
  Potency: inactive
[9]
  Potency: inactive

## CC(=O)[C@@]1(O)Cc2c(O)c3c(c(O)c2[C@H](O[C@H]2C[C@H](N)[C@H](O)[C@H](C)O2)C1)C(=O)c1ccccc1C3=O
[2]
  activity change, negative = inhibition: -110% [at 38 µM] (active)
[15]
  Potency: 20 µM (active)
[3]
  activity change, negative = inhibition: -116% [at 38 µM] (active)
[5]
  Potency: > 46 µM
[6]
  Potency: inactive
[16]
  Potency: 0.02 µM (active)
[17]
  Potency: 0.0251 µM (active)
[18]
  outcome: inactive
[19]
  outcome: inactive
[20]
  outcome: inactive
[21]
  outcome: inactive
[8]
  Potency: inactive
[9]
  Potency: inactive
[11]
  activity change, negative = inhibition: 128% [at 30.8 µM]

## COc1cccc(/C=N/NC(=O)c2[nH]nc3c2CCc2ccccc2-3)c1O
[22]
  Potency: 21.5 µM (active)
[23]
  outcome: inactive
[24]
  Potency: 6.81 µM (active)
[8]
  Potency: 33.8 µM (active)
[9]
  Potency: inactive
[11]
  Potency: inactive
